According to PubChem BioAssay (Tox21):
Unmarked numbers belong to inactive results. Inconclusive results are not listed. Where a call stands in place of a potency, no number is given. Calls of active or inactive are those of the source. Unless noted, the call rests on the fitted dose curve.

Legend:
[1] = Nuclear factor erythroid 2-related factor 2/antioxidant responsive element (Nrf2/ARE) small molecule agonists: qHTS cell viability counter screen in human keratinocytes (AID 1919968; active means well fitted curve in the direction sought with a large enough effect in the repeat runs; an effect the other way counts as inactive or inconclusive; further: nearly all actives have a fitted effect of over 55% in size; further: potency means the concentration at half of the fitted maximal effect)
Method in brief: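 HaCaT ARE reporter line, 1,500 cells/well; 5 h settle, 37 C/5% CO2; cpd in DMSO pinned; 23 h exposure; CellTiter-Fluor, 1 h; fluorescence.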

[2] = Nuclear factor erythroid 2-related factor 2/antioxidant responsive element (Nrf2/ARE) small molecule agonists: luciferase reporter gene qHTS assay in human keratinocytes (AID 1919969); further: nearly all actives have a fitted effect of over 35% in size; further: potency means the concentration at half of the fitted maximal effect
[3] = target: Gonadotropin-releasing hormone receptor (Homo sapiens) (UniProt P30968); test: Human gonadotropin-releasing hormone receptor (GnRHR) small molecule agonists, calcium flux assay in GnRHR-HEK293 cells (AID 1920063); further: nearly all actives have a fitted effect of over 35% in size
Sequence of Gonadotropin-releasing hormone receptor (Homo sapiens) (P30968 whole entry, looked up): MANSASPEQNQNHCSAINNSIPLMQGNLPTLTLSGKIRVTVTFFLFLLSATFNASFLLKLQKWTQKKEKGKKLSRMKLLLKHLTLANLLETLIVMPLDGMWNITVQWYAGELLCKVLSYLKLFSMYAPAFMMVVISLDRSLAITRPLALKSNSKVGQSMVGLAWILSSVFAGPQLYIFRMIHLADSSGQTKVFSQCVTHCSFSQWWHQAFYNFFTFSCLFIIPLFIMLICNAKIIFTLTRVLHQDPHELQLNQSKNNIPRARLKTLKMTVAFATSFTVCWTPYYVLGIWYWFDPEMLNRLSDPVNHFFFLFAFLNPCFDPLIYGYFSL
Method in brief: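 GnRHR-HEK293, 1500 cells/well, 18 h 37 C/5% CO2; Ca dye 1 h 37 C; cpd pinned (DMSO), agonist mode; kinetic FL 480/540, 3 min, 1 s reads; 15 conc, n=3.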

[4] = target: KiSS-1 receptor (Homo sapiens) (UniProt Q969F8); test: Human kisspeptin (KISS1R) small molecule agonists, calcium flux assay in KISS1R-HEK293 cells (AID 1920064; active means well fitted curve in the direction sought with a large enough effect in the repeat runs; an effect the other way counts as inactive or inconclusive)
Sequence of KiSS-1 receptor (Homo sapiens) (Q969F8 whole entry, looked up): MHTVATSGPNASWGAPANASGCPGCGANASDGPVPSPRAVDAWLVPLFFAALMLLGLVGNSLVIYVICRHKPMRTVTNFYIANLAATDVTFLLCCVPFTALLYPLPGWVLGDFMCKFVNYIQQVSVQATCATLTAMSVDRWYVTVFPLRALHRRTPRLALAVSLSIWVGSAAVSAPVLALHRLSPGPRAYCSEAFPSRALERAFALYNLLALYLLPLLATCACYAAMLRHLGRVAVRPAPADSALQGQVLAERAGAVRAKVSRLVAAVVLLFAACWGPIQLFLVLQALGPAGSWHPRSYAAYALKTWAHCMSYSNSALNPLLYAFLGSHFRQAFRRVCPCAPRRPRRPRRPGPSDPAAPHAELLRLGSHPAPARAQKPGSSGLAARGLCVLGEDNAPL
Method in brief: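 Stable human KISS1R HEK293 line; 18 h plating, 37 C/5% CO2; calcium dye 1 h 37 C; compound pin transfer; kinetic fluorescence Ex/Em 480/540, 3 min.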

[5] = G protein-coupled receptor (GPCR) small molecule agonists, calcium flux assay: HEK293 wild type cell line counter screen (AID 1920065)
Method in brief: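 Kinetic fluorescence at Ex/Em 480/540, recorded every second over 3 min, served as the read-out after compound addition. Each compound was tested at 15 concentrations in triplicate on cells pre-loaded with calcium dye for 1 h.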

[6] = p53 small molecule agonists, cell-based qHTS assay with human liver microsomes (AID 1963577);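 further: p53 response element beta-lactamase reporter cells with liver microsomes plus NADPH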
Method in brief: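 In this qHTS, p53 response-element beta-lactamase cells receive test compound together with a microsome/NADPH activating system (0.5 mg/mL final each) and are incubated 16 h at 37 C before LiveBLAzer fluorescence detection.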

[7] = p53 small molecule agonists, cell-based qHTS assay with rat liver microsomes (AID 1963578)
Method in brief: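 Agonist mode in p53RE-bla reporter cells, with compounds co-incubated 16 h at 37 C alongside 0.5 mg/mL rat liver microsomes and 0.5 mg/mL NADPH (final), followed by a 2 h LiveBLAzer detection step.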

[8] = p53 small molecule agonists, cell-based qHTS assay with human liver microsomes: qHTS cell viability counter screen (AID 1963579); further: nearly all actives have a fitted effect of over 45% in size; further: potency means the concentration at half of the fitted maximal effect
Method in brief: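 Metabolically activated exposure: compounds, human liver microsomes and NADPH (0.5 mg/mL final apiece) were added to p53RE-bla cells seeded 5 h earlier, left 16 h at 37 C, and then assessed for viability by CellTiter-Glo luminescence.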

[9] = p53 small molecule agonists, cell-based qHTS assay with rat liver microsomes: qHTS cell viability counter screen (AID 1963580); further: nearly all actives have a fitted effect of over 45% in size; further: potency means the concentration at half of the fitted maximal effect
Method in brief: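 p53RE-bla HCT-116 cells were exposed 16 h at 37 C to compounds with rat liver microsomes (0.5 mg/mL) and NADPH (0.5 mg/mL). Viability was measured in the same wells as ATP content by CellTiter-Glo luminescence.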

[10] = p53 small molecule agonists, cell-based qHTS assay (AID 1963582; active means well fitted activation curve with a large enough effect in the signal ratio in the repeat runs, not every such curve was filed as active; the % refers to the signal ratio)
Method in brief: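 Reporter line: p53RE-bla. Pre-incubation 5 h, 37 C, 5% CO2; compound (DMSO, pin tool) 16 h, 37 C; B/G FRET substrate 2 h RT; fluorescence intensity read.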

[11] = target: 5-hydroxytryptamine receptor 2A (Homo sapiens) (UniProt P28223); test: 5-hydroxytryptamine receptor 2A (HTR2A) small molecule agonists, cell-based qHTS assay (AID 1963587); further: nearly all actives have a fitted effect of over 30% in size; further: potency means the concentration at half of the fitted maximal effect
Sequence of 5-hydroxytryptamine receptor 2A (Homo sapiens) (P28223 whole entry, looked up): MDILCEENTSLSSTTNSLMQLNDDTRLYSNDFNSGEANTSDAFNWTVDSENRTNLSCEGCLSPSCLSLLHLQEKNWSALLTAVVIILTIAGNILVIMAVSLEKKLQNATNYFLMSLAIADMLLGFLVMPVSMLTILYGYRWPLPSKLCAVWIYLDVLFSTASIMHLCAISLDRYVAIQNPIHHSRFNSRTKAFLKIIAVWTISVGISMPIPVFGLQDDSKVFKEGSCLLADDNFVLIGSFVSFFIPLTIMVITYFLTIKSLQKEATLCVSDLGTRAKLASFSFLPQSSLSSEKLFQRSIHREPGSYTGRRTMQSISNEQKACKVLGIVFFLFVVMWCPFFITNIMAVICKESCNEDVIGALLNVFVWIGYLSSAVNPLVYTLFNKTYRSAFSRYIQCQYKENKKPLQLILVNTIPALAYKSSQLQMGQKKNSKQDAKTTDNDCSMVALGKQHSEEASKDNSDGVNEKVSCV
Method in brief: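 CHO cells stably expressing human HTR2A, plated 18 h, loaded with calcium dye 1 h at 37 C. Agonist mode: compounds added and intracellular calcium fluorescence recorded kinetically for 2 min at 1 sec intervals.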

[12] = target: Muscarinic acetylcholine receptor M1 (Homo sapiens) (UniProt P11229); test: Cholinergic receptor muscarinic 1 (CHRM1) small molecule antagonists, cell-based qHTS assay (AID 1963588); further: nearly all actives have a fitted effect of over 40% in size; further: potency means the concentration at half of the fitted maximal effect
Sequence of Muscarinic acetylcholine receptor M1 (Homo sapiens) (P11229 whole entry, looked up): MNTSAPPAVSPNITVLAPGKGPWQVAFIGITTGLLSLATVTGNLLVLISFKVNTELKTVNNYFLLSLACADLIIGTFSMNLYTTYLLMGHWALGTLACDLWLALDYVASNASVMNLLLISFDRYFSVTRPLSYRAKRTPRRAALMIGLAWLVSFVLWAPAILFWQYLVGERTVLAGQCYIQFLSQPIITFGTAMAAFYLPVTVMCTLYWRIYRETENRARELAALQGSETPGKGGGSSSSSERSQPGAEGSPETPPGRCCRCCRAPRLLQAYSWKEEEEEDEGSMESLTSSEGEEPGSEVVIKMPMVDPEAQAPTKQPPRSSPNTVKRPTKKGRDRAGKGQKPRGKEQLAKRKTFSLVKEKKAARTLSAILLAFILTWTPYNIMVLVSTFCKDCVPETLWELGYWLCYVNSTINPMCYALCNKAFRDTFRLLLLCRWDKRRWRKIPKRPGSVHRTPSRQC
Method in brief: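 CHRM1-CHO calcium-flux assay, antagonist mode. Cells were seeded 18 h, dye-loaded 1 h at 37 C and given compound for 5 min at RT, then acetylcholine was added at 50nM. FDSS fluorescence was read 3 min; 15 concentrations, three runs.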

[13] = target: Muscarinic acetylcholine receptor M1 (Homo sapiens) (UniProt P11229); test: Cholinergic receptor muscarinic 1 (CHRM1) small molecule agonists, cell-based qHTS assay (AID 1963589); further: nearly all actives have a fitted effect of over 35% in size
Method in brief: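 Human M1 in stable CHO line; 18 h plating, 1 h dye load 37 C; cpd added (agonist mode); Ca2+ fluorescence kinetic read, 1 s intervals; 15 conc, 3 runs.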

[14] = cAMP Responsive Elements (CRE) small molecule agonists, cell-based qHTS assay (AID 1963590)
Method in brief: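 HEK 293T CRE-bla, 2,000 cells/well, 18 h preincubation 37 C/5% CO2; cpds (DMSO) pinned, 3 h; LiveBLAzer B/G FRET substrate, 2 h RT.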

[15] = cAMP Responsive Elements (CRE) small molecule antagonists, cell-based qHTS assay (AID 1963591; active means well fitted inhibition curve with a large enough effect in the signal ratio in the repeat runs, not every such curve was filed as active; the % refers to the signal ratio)
Method in brief: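 Beta-lactamase reporter read by FRET substrate (LiveBLAzer B/G) after 2 h at room temperature. CRE-bla HEK293T cells had received compound plus 0.25 uM (final) NKH477 for 3 h at 37 °C.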

[16] = target: Beta-2 adrenergic receptor (Homo sapiens) (UniProt P07550); test: Adrenergic beta2 receptor (ADRB2) small molecule antagonists, cell-based qHTS assay (AID 1963592); further: series mostly up to about 92 µM; nearly all actives have a fitted effect of over 50% in size
Sequence of Beta-2 adrenergic receptor (Homo sapiens) (P07550 whole entry, looked up): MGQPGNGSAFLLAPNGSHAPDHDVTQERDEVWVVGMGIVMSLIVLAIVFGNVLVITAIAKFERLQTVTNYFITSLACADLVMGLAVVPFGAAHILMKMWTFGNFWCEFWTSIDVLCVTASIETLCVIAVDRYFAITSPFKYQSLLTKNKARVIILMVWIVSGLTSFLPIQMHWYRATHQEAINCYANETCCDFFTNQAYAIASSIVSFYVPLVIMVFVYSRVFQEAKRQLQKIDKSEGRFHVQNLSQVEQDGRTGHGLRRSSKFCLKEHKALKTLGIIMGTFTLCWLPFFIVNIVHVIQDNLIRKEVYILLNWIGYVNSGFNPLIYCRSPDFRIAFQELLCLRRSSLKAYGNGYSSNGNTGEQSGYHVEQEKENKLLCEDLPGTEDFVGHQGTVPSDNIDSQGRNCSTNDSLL
Method in brief: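 Cells (CHO, stable ADRB2 overexpression) incubated 18-20hr at 37C; compounds added from DMSO; agonist mix (1nM isoproterenol, 100uM IBMX, 25uM Ro-20-1724) added; 0.5hr RT; d2-cAMP and anti-cAMP-cryptate added; 1hr RT; 665/615 nm read.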

[17] = target: Beta-2 adrenergic receptor (Homo sapiens) (UniProt P07550); test: Adrenergic beta2 receptor (ADRB2) small molecule agonists, cell-based qHTS assay (AID 1963593);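 further: CHO cells stably overexpressing human ADRB2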
Method in brief: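 CHO cells stably over-expressing ADRB2 were plated overnight at 37C, then dosed with compounds plus a stimulation mix containing 100uM IBMX and 25uM Ro-20-1724 for 0.5hr at room temperature. cAMP was measured by HTRF competition, 1hr.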

[18] = target: D(2) dopamine receptor (Homo sapiens) (UniProt P14416); test: Dopamine D2 receptor (DRD2) small molecule agonists, cell-based qHTS assay (AID 1963594); further: nearly all actives have a fitted effect of over 35% in size
Sequence of D(2) dopamine receptor (Homo sapiens) (P14416 whole entry, looked up): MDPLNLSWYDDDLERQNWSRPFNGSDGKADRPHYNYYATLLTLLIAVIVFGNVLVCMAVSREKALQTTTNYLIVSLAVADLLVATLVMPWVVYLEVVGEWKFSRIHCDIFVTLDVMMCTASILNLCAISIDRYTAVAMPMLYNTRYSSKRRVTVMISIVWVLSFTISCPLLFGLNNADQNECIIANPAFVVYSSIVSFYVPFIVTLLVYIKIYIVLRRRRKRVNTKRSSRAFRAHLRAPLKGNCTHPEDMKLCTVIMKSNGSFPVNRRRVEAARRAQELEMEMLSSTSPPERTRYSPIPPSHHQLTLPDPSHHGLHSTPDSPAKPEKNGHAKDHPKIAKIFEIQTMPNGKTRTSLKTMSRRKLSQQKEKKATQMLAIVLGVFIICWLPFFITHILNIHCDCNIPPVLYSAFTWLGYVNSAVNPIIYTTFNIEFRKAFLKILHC
Method in brief: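 HEK293 cells stably expressing human DRD2, pre-treated with PDE inhibitor Ro20-1724 (0.1 mM final) and compound 10 min at room temperature, then stimulated with NKH477 (200nM […]) for 30 min. cAMP read by HTRF (665/620 nm).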

[19] = target: D(2) dopamine receptor (Homo sapiens) (UniProt P14416); test: Dopamine D2 receptor (DRD2) small molecule antagonists, cell-based qHTS assay (AID 1963595; active means well fitted inhibition curve with a large enough effect in the signal ratio in the repeat runs, with a control signal flat; the % refers to the signal ratio)
Method in brief: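 Cells were plated and grown for 24 h at 37 °C. Ro20-1724 (0.1 mM final) went in first, then compound for 10 min. NKH477 (200 nM) with quinpirole (12 nM) followed for 30 min at RT, then HTRF detection reagents for 1 h.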

[20] = target: 5-hydroxytryptamine receptor 2A (Homo sapiens) (UniProt P28223); test: 5-hydroxytryptamine receptor 2A (HTR2A) small molecule antagonists, cell-based qHTS assay (AID 1963586); further: nearly all actives have a fitted effect of over 45% in size; further: potency means the concentration at half of the fitted maximal effect
Method in brief: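 Antagonist-mode intracellular calcium assay: DOI (4 nM) added after 5 min compound pre-incubation at room temperature to dye-loaded HTR2A-CHO cells. Fluorescence followed for 3 min, sampled every second.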

CCN(CC)CCOCCOC(=O)C1(c2ccccc2)CCCC1
Potency [1]: inactive | Potency [2]: inactive | Potency [3]: inactive | outcome [4]: inactive | outcome [5]: inactive | Potency [6]: inactive | Potency [7]: inactive | Potency [8]: inactive | Potency [9]: inactive | Potency [10]: inactive | Potency [11]: inactive | Potency [12]: 0.13 µM (active) | Potency [13]: inactive | Potency [14]: inactive | Potency [15]: inactive | Potency [16]: inactive | Potency [17]: inactive | Potency [18]: inactive | Potency [19]: inactive

CCC1NC(=O)c2cc(S(N)(=O)=O)c(Cl)cc2N1 (centres undefined)
Potency [1]: inactive | Potency [2]: inactive | Potency [3]: inactive | outcome [4]: inactive | outcome [5]: inactive | Potency [6]: inactive | Potency [7]: inactive | Potency [8]: inactive | Potency [9]: inactive | Potency [10]: inactive | Potency [20]: inactive | Potency [12]: inactive | Potency [15]: inactive | Potency [16]: inactive | Potency [17]: inactive | Potency [18]: inactive

COC(C)(C)CCCC(C)CC=O (centres undefined)
Potency [1]: inactive | Potency [2]: inactive | Potency [3]: inactive | outcome [4]: inactive | outcome [5]: inactive | Potency [6]: inactive | Potency [7]: inactive | Potency [8]: inactive | Potency [9]: inactive | Potency [10]: inactive | Potency [20]: inactive | Potency [11]: inactive | Potency [12]: inactive | Potency [13]: inactive | Potency [15]: inactive | Potency [16]: inactive | Potency [18]: inactive | Potency [19]: inactive

CCOCCOCCOC(C)=O
Potency [1]: inactive | Potency [2]: inactive | Potency [3]: inactive | outcome [4]: inactive | outcome [5]: inactive | Potency [6]: inactive | Potency [7]: inactive | Potency [8]: inactive | Potency [9]: inactive | Potency [10]: inactive | Potency [20]: inactive | Potency [11]: inactive | Potency [12]: inactive | Potency [14]: inactive | Potency [15]: inactive | Potency [16]: inactive | Potency [18]: inactive | Potency [19]: inactive

CCCCCCCCCCCCCCCCCC#N
Potency [1]: inactive | Potency [2]: inactive | Potency [3]: inactive | outcome [4]: inactive | outcome [5]: inactive | Potency [6]: inactive | Potency [7]: inactive | Potency [8]: inactive | Potency [9]: 1.65 µM (active) | Potency [10]: inactive | Potency [20]: inactive | Potency [11]: inactive | Potency [12]: inactive | Potency [13]: inactive | Potency [15]: inactive | Potency [16]: inactive | Potency [18]: inactive | Potency [19]: inactive

CC1=C2[C@H](/C=C(\C)C(=O)O)CC[C@@H](C)[C@H]2CC1
Potency [1]: 44.9 µM (active) | Potency [2]: inactive | Potency [3]: inactive | outcome [4]: inactive | outcome [5]: inactive | Potency [6]: inactive | Potency [7]: inactive | Potency [8]: 29.9 µM (active) | Potency [9]: inactive | Potency [10]: inactive | Potency [20]: inactive | Potency [11]: inactive | Potency [13]: inactive | Potency [16]: inactive | Potency [18]: inactive | Potency [19]: inactive

CC(=O)OCC(=O)[C@@]1(O)CCC2C3CCC4=CC(=O)CC[C@]4(C)C3[C@@H](O)C[C@@]21C (some centres undefined)
Potency [1]: inactive | Potency [2]: inactive | Potency [3]: inactive | outcome [4]: inactive | outcome [5]: inactive | Potency [6]: inactive | Potency [7]: inactive | Potency [8]: inactive | Potency [9]: inactive | Potency [10]: inactive | Potency [20]: inactive | Potency [11]: inactive | Potency [12]: inactive | Potency [15]: inactive | Potency [16]: inactive | Potency [17]: inactive | Potency [18]: inactive | Potency [19]: inactive

CCN(CC)CCSC(=O)C(c1ccccc1)c1ccccc1
Potency [1]: inactive | Potency [2]: 33.5 µM (active) | Potency [3]: inactive | outcome [4]: inactive | outcome [5]: inactive | Potency [6]: inactive | Potency [7]: inactive | Potency [8]: inactive | Potency [9]: inactive | Potency [10]: inactive | Potency [20]: 1.45 µM (active) | Potency [11]: 3.38 µM (active) | Potency [13]: inactive | Potency [14]: inactive | Potency [16]: inactive | Potency [18]: inactive
